We go through eleven compounds from PubChem BioAssay (NCATS).

The nature of assay [1]: Primary qHTS for Huh7 cytotoxicity: counterscreen for inhibitors of MERS-S pseudotyped particle cell entry (AID 1479147). The settings on record: outcome: dose series up to 57.1 µM unless noted.
Assay [2] can be described thus: Primary qHTS for inhibitors of MERS-S pseudo-typed particle cell entry (AID 1479149). Also: nearly all actives have a fitted effect of over 60% in size. As to activity change, negative = inhibition: % is scaled to controls: 0 for no effect and ±100 for the full control effect. The settings on record: outcome: dose series up to 57.1 µM unless noted. A general note: qHTS replaces the single test concentration by a dilution series.
Assay [3] is described as follows: Primary qHTS for Vero E6 cytotoxicity: counterscreen for inhibitors of SARS-S pseudo-typed particle cell entry (AID 1479150). The settings on record: outcome: dose series up to 57.1 µM unless noted.
Assay [4] is described as follows: Cytotoxicity counterscreen for inhibitors of SARS-CoV-2 cell entry (AID 1645845). Also: nearly all actives have a fitted effect of over 50% in size. The settings on record: outcome: dose series up to 57.1 µM unless noted. A digest of the protocol: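 48 h compound treatment (after 1 h preincubation), HEK293-ACE2 cells, 37 C/5% CO2; ATP luminescence endpoint; normalized to cell wells and media blanks.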
The nature of assay [5]: Primary qHTS to identify inhibitors of SARS-CoV-2 cell entry (AID 1645846). Also: nearly all actives have a fitted effect of over 45% in size. Also: potency is read from the fitted curve at half-maximal effect. As to conditions: SARS-CoV-2 pseudovirus cell entry assay, luminescence; activity change, negative = inhibition: at 57.1 µM (top of the series) unless noted. A digest of the protocol: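 Entry measured by luciferase signal 48 h after adding SARS-CoV-2-S pseudotyped MLV particles to HEK293-ACE2 cells preincubated 1 h with compounds. Normalisation: bald particles and spike particles.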

Assay [6] concerns the target Glutathione peroxidase 1 (Homo sapiens) (UniProt P07203). Kind of assay: Primary qHTS Assay for Inhibitors of Recombinant Selenoprotein Glutathione Peroxidase 1 (GPX1) (AID 1845191; active = well fitted inhibition curve with a large enough effect; also: % is scaled to controls: 0 for no effect and ±100 for the full control effect; nearly all actives have a fitted effect of over 65% in size). A digest of the protocol:
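10 nM GPX1 + cpd, 30 min RT; start w/ 1 mM GSH, 0.5 mM cumene hydroperoxide, 0.5 mM NADPH, 100 nM GR, 0.01% BSA; buffer 50 mM Tris-HCl pH 7.5, 2 mM EDTA, 150 mM NaCl; Fl 340/450, 0 & 15 min.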

Assay [7] addresses Phospholipid hydroperoxide glutathione peroxidase GPX4 (Homo sapiens) (UniProt P36969). Nature of the assay: Primary qHTS Assay for Inhibitors of Recombinant Selenoprotein Glutathione Peroxidase 4 (GPX4) (AID 1845192; active = well fitted inhibition curve with a large enough effect; also: nearly all actives have a fitted effect of over 65% in size; as to activity change, negative = inhibition: % is scaled to controls: 0 for no effect and ±100 for the full control effect). A digest of the protocol:
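NADPH consumption, followed by fluorescence at 340/450 nm between 0 and 15 min, reports GPX4 activity via coupled glutathione reductase (100 nM). Enzyme 200 nM was pre-exposed to compound 30 min; 0.5 mM cumene hydroperoxide and 1 mM GSH served as substrates.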

Results filed as inconclusive are left out. Some compounds were tested as several samples or in several runs, with calls that do not always agree. Active and inactive are the calls of the source. Unless noted, calls follow the shape of the full dose curve.

Sequence of Phospholipid hydroperoxide glutathione peroxidase GPX4 (Homo sapiens) (P36969 whole entry, looked up): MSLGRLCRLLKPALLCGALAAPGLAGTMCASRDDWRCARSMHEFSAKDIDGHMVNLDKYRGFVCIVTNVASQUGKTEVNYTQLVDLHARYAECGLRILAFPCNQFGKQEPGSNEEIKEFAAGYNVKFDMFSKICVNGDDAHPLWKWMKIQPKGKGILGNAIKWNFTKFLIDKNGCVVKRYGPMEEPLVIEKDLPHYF
Sequence of Glutathione peroxidase 1 (Homo sapiens) (P07203 whole entry, looked up): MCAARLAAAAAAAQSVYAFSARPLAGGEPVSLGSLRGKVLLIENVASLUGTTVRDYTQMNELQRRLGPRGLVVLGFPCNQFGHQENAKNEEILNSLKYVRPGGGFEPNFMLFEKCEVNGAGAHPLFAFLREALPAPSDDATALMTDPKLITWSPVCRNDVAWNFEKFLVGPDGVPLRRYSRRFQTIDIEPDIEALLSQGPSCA

On to `CCC(=O)O[C@@H]1CC(=O)O[C@H](C)C/C=C/C=C/[C@@H](O)[C@H](C)C[C@H](CC=O)[C@H](OC2O[C@H](C)[C@@H](O[C@H]3C[C@@](C)(O)[C@@H](OC(=O)CC)[C@H](C)O3)[C@H](N(C)C)[C@H]2O)[C@H]1OC` (stereo not given in full), for which the Potency result in assay [1], in assay [2], in assay [3] and in assay [4] was “inactive” throughout. Besides, in assay [5], the activity change, negative = inhibition is -26.3%.
Take `CC1(C)C[C@H]1C(=O)N/C(=C\CCCCSC[C@@H](N)C(=O)O)C(=O)O`: the Potency result in assay [1], in assay [2], in assay [3] and in assay [4] was “inactive” throughout. Further, the activity change, negative = inhibition in assay [5] was -28.6%.
`COc1cc(/C=C\C(=O)N2CCN(CC(=O)N3CCCC3)CC2)cc(OC)c1OC`: the Potency result in assay [1], in assay [2], in assay [3], in assay [4] and in assay [5] was “inactive” in each case.
`C=C[C@H]1CN2CC[C@H]1C[C@@H]2[C@@H](OC(=O)OCC)c1ccnc2ccc(OC)cc12`: the Potency result in assay [1], in assay [2], in assay [3], in assay [4], in assay [6] and in assay [7] was “inactive” in each case.
In the case of `CC#CCC(C)[C@H](O)/C=C/[C@@H]1[C@H]2c3cccc(CCCC(=O)O)c3O[C@H]2C[C@H]1O` (stereo not given in full), the Potency entry in assay [1], in assay [2], in assay [3] and in assay [4] was “inactive” each time. The activity change, negative = inhibition in assay [5] is -5.27%.
Turning to `C=CCNc1c(O)cc2c(O)c1C[C@@H](C)C[C@H](OC)[C@H](O)[C@@H](C)/C=C(/C)[C@H](OC(N)=O)[C@@H](OC)/C=C\C=C(\C)C(=O)N2`, the Potency entry in assay [1], in assay [2], in assay [3] and in assay [4] was “inactive” throughout. Besides, the Potency in assay [5] is 3.16 µM (active). Also, in assay [5], the activity change, negative = inhibition was -94%.
As to `CN(C)C1C(=O)C(C(N)=O)=C(O)C2(O)C(=O)C3=C(O)c4c(O)ccc(Cl)c4C(C)(O)C3CC12` (stereo not given), the Potency result in assay [1], in assay [2], in assay [3], in assay [4] and in assay [6] was “inactive” each time.
`CC1(C)SC2C(NC(=O)Cc3ccccc3)C(=O)N2C1C(=O)O` (stereo not given): the Potency result in assay [1], in assay [2], in assay [3] and in assay [4] was “inactive” each time. For the same compound, the activity change, negative = inhibition in assay [5] is -15.9%.
For the compound `CC(C)N[C@@H]1CCn2c(=O)[nH]c3cccc(c32)[C@H]1O`, the Potency entry in assay [1], in assay [2], in assay [3], in assay [4], in assay [5] and in assay [6] was “inactive” throughout. Besides, the Potency result in assay [7] was “inactive”.
Take `CC1=C(C(=O)O)N2C(=O)[C@@H](NC(=O)[C@H](N)C3=CCC=CC3)[C@@H]2SC1`: the Potency entry in assay [1], in assay [2], in assay [3] and in assay [4] was “inactive” in each case. Further, in assay [5], the activity change, negative = inhibition was -32.9%.
For the compound `CCCCCCCCCCCCNCCNCCNCC(=O)O`, the Potency result in assay [1], in assay [2], in assay [3], in assay [4] and in assay [7] was “inactive” each time. Moreover, in assay [5], the activity change, negative = inhibition was -24.3% [at 27.1 µM].
